According to PubChem BioAssay (Tox21):
Inconclusive results are not listed. Activity calls are given as the source filed them. Calls follow the shape of the full dose curve.

These molecules were tested against Retinoic acid receptor RXR-alpha (Homo sapiens) (UniProt P19793) (assay: qHTS assay to identify small molecule agonists of the RXR signaling pathway (AID 1159527; also: nearly all actives have a fitted effect of over 35% in size)). Settings: HEK293T RXRa-UAS-bla, beta-lactamase ratio, 16 h; series mostly up to 76.8 µM; activation: at the top concentration.
Chain of Retinoic acid receptor RXR-alpha (Homo sapiens) (P19793 whole entry, looked up): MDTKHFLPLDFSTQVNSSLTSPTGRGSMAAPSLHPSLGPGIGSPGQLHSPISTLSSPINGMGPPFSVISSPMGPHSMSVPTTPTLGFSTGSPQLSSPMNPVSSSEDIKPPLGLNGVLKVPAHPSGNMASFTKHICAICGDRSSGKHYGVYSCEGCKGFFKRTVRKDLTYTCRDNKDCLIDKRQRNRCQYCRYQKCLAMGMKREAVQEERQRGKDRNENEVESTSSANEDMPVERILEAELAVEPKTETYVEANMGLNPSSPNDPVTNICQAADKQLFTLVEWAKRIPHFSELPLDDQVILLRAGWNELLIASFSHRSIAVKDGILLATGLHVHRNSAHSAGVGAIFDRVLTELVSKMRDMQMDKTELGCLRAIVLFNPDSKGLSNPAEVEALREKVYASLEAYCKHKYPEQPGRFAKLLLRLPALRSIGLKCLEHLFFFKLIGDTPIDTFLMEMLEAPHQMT
Description: U.S. Tox21 Program National Center for Advancing Translational Sciences [NCATS] NIH Chemical Genomics Center [NCGC] U.S. Environmental Protection Agency [EPA] National Institutes of Environmental Health Sciences [NIEHS] National Toxicology Program [NTP] U.S. Food and Drug Administration [FDA] Tox21 Assay Overview: The Retinoid X receptor (RXR), a nuclear hormone receptor expressed in liver, spleen, placenta, epidermis, central nervous system. These receptors are able to form homo and heterodimers with other nuclear receptors and due to this heterodimerizing ability, RXR functions as master regulators producing diverse physiological effects. Three subtypes of RXR exist; alpha, beta and gamma. Retinoid X receptor alpha (RXR-alpha) has potential roles in metabolic signaling pathways, skin alopecia, dermal cysts, cardiac development, insulin sensitization etc. Therefore screening environmental chemicals on RXR-alpha signaling can be used for the studies focused on such therapeutic applications. For quantification of RXR-alpha ligands signaling, GeneBLAzer RXR alpha-UAS-bla HEK 293T (Life Technologies, Carlsbad, CA) cells containing a beta-lactamase reporter-gene under control of Retinoid X receptor-alpha response element were used to screen Tox21 10K library.
Tox21 Assay Protocol Summary: RXR-alpha HEK 293T cells were dispensed at 2,000 cells/6 uL of assay medium containing 2% charcoal-stripped FBS using a Multidrop Combi (ThermoFisher Scientific, Waltham, MA) dispenser. The assay was performed in black wall/clear-bottom 1536-well plates (Greiner Bio-One North America Inc. Monroe, NC). 9-cis retinoic acid was used as a positive control in the agonist mode screen. After the assay plates were incubated at 37 C and 5% CO2 for 5 hr, 23 nL of compounds dissolved in DMSO, positive controls or DMSO only were transferred to the assay plate by a Pintool station (Kalypsys, San Diego, CA). The assay plates were incubated at 37 C and 5% CO2 for 16 hr. One uL of LiveBLAzer B/G FRET substrate (Life Technologies) was added using a Flying Reagent Dispenser (Aurora Discovery, San Diego, CA) and the plates were incubated at room temperature for 2 hr. Fluorescence intensity (405 nm excitation, 460/530 nm emission) was measured using an Envision plate reader (PerkinElmer, Shelton, CT).
% is scaled to controls: 0 for no effect and ±100 for the full control effect.

| SMILES | activation | Potency |
| --- | --- | --- |
| CC1CCCCC1 | -1.56% (inactive) |  |
| CC(=O)OC1CCCCC1 | 2.45% (inactive) |  |
| C=CC(=O)OCCN(CC)CC | -3.73% (inactive) |  |
| CC(=O)C=O | 5.72% (inactive) |  |
| OCCN1CN(CCO)CN(CCO)C1 | 6.07% (inactive) |  |
| c1ccc2c(c1)CCC2 | 0.129% (inactive) |  |
| CCCCCCCCCCCCCc1ccccc1 | 2.11% [at 35.3 µM] (inactive) |  |
| Clc1cccnc1 | 6.02% (inactive) |  |
| O=C=NCc1cccc(CN=C=O)c1 | -0.945% [at 15.8 µM] (inactive) |  |
| C=C(C)CCCC | 6.27% (inactive) |  |
| CC(C)(c1cc(Br)c(O)c(Br)c1)c1cc(Br)c(O)c(Br)c1 |  | inactive |
| COC(=O)CC#N | -2.52% (inactive) |  |
| C(=C/c1ccccc1)/c1ccccc1 | 5.56% (inactive) |  |
| CC(=O)Oc1ccc(C2(c3ccc(OC(C)=O)cc3)C(=O)Nc3ccccc32)cc1 | -3.87% [at 35.3 µM] (inactive) |  |
| [O]=[Zr] | 2.06% (inactive) |  |
| CC1=CCC(=O)O1 | 3.41% (inactive) |  |
| CCOC(=O)C1=C(C)NC(C)=C(C(=O)OCC)C1c1ccccc1/C=C/C(=O)OC(C)(C)C | 5.08% [at 35.3 µM] (inactive) |  |
| Cc1cccc(C)n1 | -7.9% (inactive) |  |
| CC(C)=C1CC[C@@H](C)CC1=O | 8.32% (inactive) |  |
| O=C1OC(=O)c2ccc3c4c(ccc1c24)C(=O)OC3=O | 5.25% (inactive) |  |

| SMILES | activation | Potency |
| --- | --- | --- |
| CCCCCCCC(OC)OC | 1.13% [at 35.3 µM] (inactive) |  |
| CCCCCCCCCCCCCCCCCO | 2.15% [at 15.8 µM] (inactive) |  |
| COc1ccccc1C=O | 0.0558% (inactive) |  |
| CC(C)(C)C1=CC(=O)C=C(C(C)(C)C)C1=O | -0.441% (inactive) |  |
| C[C@@H]1CC[C@H]2C(C)(C)[C@H]3C[C@@]12CC[C@@]3(C)O | -10.7% (inactive) |  |
| Cc1cccc(N(C)C)c1 | 0.672% (inactive) |  |
| Nc1cc(Cl)c([N+](=O)[O-])cc1O | -0.154% (inactive) |  |
| Cn1cnc2ncnc(N)c21 | -0.13% [at 35.3 µM] (inactive) |  |
| CN1[C@@H]2CC[C@@H]1CC(OC(=O)C(CO)c1ccccc1)C2 (stereo not given in full) | 0.537% [at 35.3 µM] (inactive) |  |
| CCN(CC)c1cccc(C)c1 | 1.57% (inactive) |  |
| CC(C)c1ccccc1N | 6.38% (inactive) |  |
| CN(C)CCN1CCOCC1 | 4.44% (inactive) |  |
| CCO[Si](C)(C)OCC | -5.13% (inactive) |  |
| CCC(C)c1ccccc1 (stereo not given) | 4.93% (inactive) |  |
| O=S(=O)(O)c1cc(S(=O)(=O)O)c2ccc3c(S(=O)(=O)O)cc(S(=O)(=O)O)c4ccc1c2c43 | -3.71% [at 15.8 µM] (inactive) |  |
| CCc1ccc(O)c(C(C)(C)C)c1 | 4.31% (inactive) |  |
| OCCCCl | 2.11% (inactive) |  |
| Cn1cccc1 | -0.317% (inactive) |  |
| Oc1ccc(-c2ccccc2)c(Cl)c1 | -7.29% (inactive) |  |
| NC(=O)c1nc(-c2cccc(-c3cc(F)ccc3OCC(F)(F)C(F)(F)F)c2)n[nH]1 | 17.6% (inactive) |  |
